Reference: PubChem BioAssay
“And” between values parts separate entries of the source, which are not always exact repeats. Equal values may be shown once. Some structures have more than one record in an assay (separate samples or runs), and their calls can disagree. The source made the active and inactive calls.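 Rule for the calls, unless noted: active = inhibition at or above 50% relative to wild type and mutant plate controls; inactive = inhibition below 50%.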

Assays:
[1] = inhibitors of TNFa-induced NFkB p65 translocation, primary screen, imaging, HUVEC, MLSMR starter and 10KST1 sets (AID 438;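 active = inhibition above 20% together with a positive visual image hit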;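 note: compound added about 3h40 before a 20 min TNFalpha stimulation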;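 for inhibition: signal is the nuclear over cytoplasmic p65 intensity ratio per well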); details: HUVEC TNFa-induced p65 nuclear translocation; cell count: measured here: nuclei count (cytotoxicity indicator), at 2.08 µM; inhibition: at 2 µM, stronger effect = higher value, 0% TNFa-plus-vehicle, 100% no-TNFa wells
[2] = inhibitors of mutant huntingtin aggregation, primary screen, imaging, exon1htt(103Q)mCFP cells, high-content imaging (AID 483;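 active = visual image review flags a hit and inhibition of aggregation exceeds 20%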;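 note: compound exposure lasted 3 days before fixation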;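 for nuclei count: percent of the per-plate median nuclei count of sample wells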); details: exon1htt(103Q)mCFP cell line, aggregate imaging, at 2 µM; inhibition of aggregation: stronger effect = higher value; nuclei count: measured here: cell count, toxicity
[3] = inhibitors of E-selectin induction by TNFa, primary screen, imaging, HUVEC, immunofluorescence, MLSMR starter and 10KST1 sets (AID 487;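 active = visually confirmed hit in the image check and inhibition above 20%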;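 for inhibition: signal is fraction of cell area covered by stained E-selectin grains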;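 for nuclei count: 100% = median nuclei count of all wells on the same plate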); details: HUVEC TNFalpha-induced E-selectin immunofluorescence imaging, at 2 µM; inhibition: stronger effect = higher value; nuclei count: measured here: cell number, toxicity
[4] = DUSP6 inhibitors restoring Erk phosphorylation by chemical complementation, primary imaging in DUSP6-transfected HeLa (AID 609;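 active = compounds giving at least 50% inhibition in the cell-based MKP-3 phosphatase rescue imaging test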;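 for inhibition: phospho-Erk level distribution per well compared with pooled transfected vehicle control wells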); details: HeLa MKP-3 transfected, phospho-Erk imaging KS statistic, at 10 µM, cells stimulated with TPA for 15 min
[5] = biological target: Dual specificity protein phosphatase 6 (Homo sapiens) (UniProt Q16828); assay: as above; details: HeLa MKP-3 transfected, phospho-Erk imaging KS statistic; at 10 µM; stronger effect = higher value; cells stimulated with TPA for 15 min
[6] = biological target: Voltage-gated potassium channel subunit beta-2 (Rattus norvegicus) (UniProt P62483); assay: KvBeta enzyme negative modulators, primary screen, biochemical, NADPH fluorescence (AID 622;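 active = fluorescence slope higher than the sample average by over 3 SD, cut at about -0.22 in these data, passing the limit was not always enough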;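 note: slope of raw intensity against log time taken from 70 to 1610 s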); details: recombinant KvBeta, 4-cyanobenzaldehyde reduction, at 10 µM, stronger effect = higher value
[7] = biological target: Voltage-gated potassium channel subunit beta-2 (Rattus norvegicus) (UniProt P62483); assay: KvBeta positive modulators, primary screen, biochemical, NADPH fluorescence (AID 623;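 active = NADPH fluorescence slope more negative than the mean of all samples by about 3 SD, 99.7% confidence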;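 note: fluorescence intensity change per second fitted from 20 to 320 s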); details: Recombinant KvBeta, NADPH fluorescence decrease slope, 10 min; at 10 µM; stronger effect = lower value
[8] = biological target: Alpha-2C adrenergic receptor (Homo sapiens) (UniProt P18825); assay: modulators of alpha2C/GIRK thallium flux, primary screen, cell-based, HEK293 alpha2C/GIRK1/2 (AID 624;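 active = fluorescence slope after compound addition differing from the mean of all screened samples at 99.7% confidence, in either direction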;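 note: slope of fluorescence ratio to pre-addition baseline per second over 15 to 24 s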); details: thallium flux BTC fluorescence, at 10 µM, actives lie on both sides
[9] = inhibitors of larval lipid processing in zebrafish, primary screen, whole organism, PED6 fluorescence, gall bladder and intestine (AID 686;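 active = a full or partial loss of lipid-probe fluorescence in the fish gall bladder, intestine or both, judged by eye; inactive = no fluorescence loss, or compound toxic to the fish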;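 note: larvae 5 to 7 days old with five fish per well; signal comes from phospholipase A2 cleavage of quenched PED6 carried via bile; overnight exposure to compound and PED6 before scoring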); details: Zebrafish larvae PED6 lipid processing, fluorescence scoring; screened at 20 µM (by protocol)
[10] = inhibitors of Chlamydomonas gravitaxis, primary screen, whole organism, Chlamydomonas reinhardtii, WT vs cilia-less mutant, absorbance, 96-well (AID 463189); details: OD600 absorbance, 2 days, at 10 µM, stronger effect = higher value;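 note: 0% = wild type cc124 cells in DMSO and 100% = ciliumless bld1 mutant cells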
[11] = inhibitors of Sendai virus-induced IRF3 signaling, primary screen, TLR/RLR signaling modifier project, cell-based, Sendai virus stimulus, luciferase, 10K MLSCN set (AID 602276;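 active = inhibition at or above 50% at 10 µM; inactive = inhibition below 50%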;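 note: firefly luciferase from ISG56 promoter only with Renilla not read in this screen; 0% = Sendai virus plus DMSO and 100% = medium plus DMSO without virus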); details: HEK293 RL24 IRF3 luciferase reporter, at 10 µM, stronger effect = higher value
[12] = inhibitors of poly I:C-induced TLR3 signaling, primary screen, cell-based, poly I:C stimulus, luciferase, 10K MLSCN set (AID 602277;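 active = inhibition of the reporter signal at or above 50%; inactive = inhibition below 50%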); details: HEK293-TLR3 RL24 IRF3 luciferase reporter, at 10 µM, stronger effect = higher value
[13] = measured here: cell density z-score
[14] = measured here: nuclear c-Myc green intensity z-score
[15] = measured here: nuclear pErk red intensity z-score, stronger effect = higher value

Dual specificity protein phosphatase 6 (Homo sapiens), sequence (Q16828 whole entry, looked up): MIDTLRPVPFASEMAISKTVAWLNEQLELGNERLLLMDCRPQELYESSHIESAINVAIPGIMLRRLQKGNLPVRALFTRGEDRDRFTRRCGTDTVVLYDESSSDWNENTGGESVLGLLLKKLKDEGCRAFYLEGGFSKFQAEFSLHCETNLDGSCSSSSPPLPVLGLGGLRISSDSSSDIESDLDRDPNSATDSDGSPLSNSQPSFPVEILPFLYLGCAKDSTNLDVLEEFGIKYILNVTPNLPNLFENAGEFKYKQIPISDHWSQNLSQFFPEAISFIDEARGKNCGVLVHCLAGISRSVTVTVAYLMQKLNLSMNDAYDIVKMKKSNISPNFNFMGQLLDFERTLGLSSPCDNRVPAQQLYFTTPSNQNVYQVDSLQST
Alpha-2C adrenergic receptor (Homo sapiens), sequence (P18825 whole entry, looked up): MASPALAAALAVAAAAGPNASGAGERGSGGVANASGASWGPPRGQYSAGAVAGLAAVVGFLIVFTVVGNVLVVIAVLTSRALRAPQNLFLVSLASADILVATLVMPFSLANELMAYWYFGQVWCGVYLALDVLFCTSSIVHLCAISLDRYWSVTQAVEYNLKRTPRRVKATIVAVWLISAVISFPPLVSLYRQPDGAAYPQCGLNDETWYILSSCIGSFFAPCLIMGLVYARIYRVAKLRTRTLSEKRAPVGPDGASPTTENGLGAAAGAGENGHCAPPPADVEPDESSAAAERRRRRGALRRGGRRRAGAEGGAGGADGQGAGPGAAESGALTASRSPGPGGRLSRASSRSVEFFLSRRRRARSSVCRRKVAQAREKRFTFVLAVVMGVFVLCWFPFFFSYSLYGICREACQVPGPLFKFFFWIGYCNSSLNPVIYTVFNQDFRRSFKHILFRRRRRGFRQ
Voltage-gated potassium channel subunit beta-2 (Rattus norvegicus), sequence (P62483 whole entry, looked up): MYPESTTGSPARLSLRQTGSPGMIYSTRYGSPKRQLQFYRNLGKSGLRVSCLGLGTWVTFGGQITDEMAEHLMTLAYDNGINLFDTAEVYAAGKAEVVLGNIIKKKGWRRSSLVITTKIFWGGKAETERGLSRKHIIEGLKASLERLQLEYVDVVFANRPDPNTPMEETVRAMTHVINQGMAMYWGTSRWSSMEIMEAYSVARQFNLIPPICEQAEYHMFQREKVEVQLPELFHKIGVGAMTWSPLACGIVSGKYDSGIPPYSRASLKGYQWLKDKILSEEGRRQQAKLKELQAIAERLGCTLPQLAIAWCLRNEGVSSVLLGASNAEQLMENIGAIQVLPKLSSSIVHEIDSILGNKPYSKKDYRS

SMILES	cell count [1]	inhibition [1]	inhibition of aggregation [2]	nuclei count [2] [%]	inhibition [3]	nuclei count [3] [%]	z-score [4, 13]	z-score [4, 14]	z-score [4, 15]	inhibition [5]	fluorescence slope [6]	NADPH fluorescence slope [7]	slope [8]	outcome [9]	inhibition [10]	inhibition [11]	inhibition [12]
NCc1ccc(S(N)(=O)=O)cc1	705	-2.8% (inactive)	26.6% (inactive)	107	-71.2% (inactive)	118	0.933	-0.356	-0.92	21.2% (inactive)	-0.453 (inactive)	-9.2e-05 (inactive)	0.00484 (inactive)	inactive	1.96% (inactive)	14% (inactive)	32.7% (inactive)
CCOC(=O)CSC1=C(C#N)C(=O)NC(c2ccc(OC)c(OC)c2)S1 (stereo not drawn)	561	-4.2% (inactive)	12.1% (inactive)	88.7	-41.1% (inactive)	135	-1.42	2.48	0.606	-13.3% (inactive)	-0.509 (inactive)	-5e-05 (inactive)	0.00555 (inactive)	inactive	-1.59% (inactive)	12% (inactive)	11.8% (inactive)
C=CCn1c(N)c(C(=O)OC(C)(C)C)c2nc3ccccc3nc21	370	-11.7% (inactive)	-9.4% (inactive)	100	-104% (inactive)	124	1.71	-2	-1.69	-2.59% (inactive)	-0.257 (inactive)	0.000211 (inactive)	0.00615 (inactive)	inactive	12.3% (inactive)	12.2% (inactive)	-1.21% (inactive)
c1cncc(-c2nnc3sc(-c4ccco4)nn23)c1	535	0.4% (inactive)	3.4% (inactive)	94.2	-81.8% (inactive)	105	0.315	-1.33	1.09	-2.47% (inactive)	-0.476 (inactive)	-8.1e-06 (inactive)	0.00677 (inactive)	inactive	1.41% (inactive)	13.2% (inactive)	-2.28% (inactive)
CC(C)OC(=O)C(CC(=O)O)NCc1ccccc1 (stereo not drawn)	518	-2% (inactive)	15% (inactive)	65.3	-117% (inactive)	118	0.414	0.989	0.212	1.75% (inactive)	-0.296 (inactive)	2.8e-05 (inactive)	0.00502 (inactive)	inactive	-6.73% (inactive)	14.9% (inactive)	20.3% (inactive)
Cn1c2c(c(=O)n(C)c1=O)C(NC(=O)C(C)(C)C)(C(F)(F)F)C(=O)N2 (stereo not drawn)	538	-3.9% (inactive)	0.9% (inactive)	103	-105% (inactive)	131	-0.683	-0.488	-0.945	5.26% (inactive)	-0.51 (inactive)	-6.1e-05 (inactive)	0.00635 (inactive)	inactive	17.2% (inactive)	14.7% (inactive)	16.6% (inactive)
NS(=O)(=O)c1cc2c(cc1Cl)NC(CSCc1ccccc1)=NS2(=O)=O	643	-8.9% (inactive)	13.9% (inactive)	103	-78.7% (inactive)	116	-0.00243	-0.584	-0.561	9.37% (inactive)	-0.459 (inactive)	-7.8e-05 (inactive)	0.00625 (inactive)	inactive	2.85% (inactive)	10.8% (inactive)	33.9% (inactive)
COC(=O)C1=C(N)Oc2cc(C)[nH]c(=O)c2C1c1ccncc1 (stereo not drawn)	415	-3.5% (inactive)	5.1% (inactive)	99.8	-70.4% (inactive)	132	1.07	-0.647	-1.1	11.4% (inactive)	-0.45 (inactive)	-0.000119 (inactive)	0.00625 (inactive)	inactive	35.9% (inactive)	22.8% (inactive)	38.8% (inactive)
Cc1ccc(C2/C(=C(/O)c3cnn(-c4ccccc4)c3C)C(=O)C(=O)N2CCN2CCOCC2)o1 (stereo not drawn)	520	-2.8% (inactive)	10.2% (inactive)	100	-56.6% (inactive)	126	-0.925	1.9	-0.672	-10.5% (inactive)	-0.531 (inactive)	-4.5e-05 (inactive)	0.00497 (inactive)	inactive	-18.9% (inactive)	-28.4% (inactive)	-75.5% (inactive)
CCC(=O)c1ccc(O)cc1	663	0.5% (inactive)	-14% (inactive)	101	-19.7% (inactive)	118	-0.298	-0.183	0.759	19% (inactive)	-0.496 (inactive)	8.5e-06 (inactive)	0.00491 (inactive)	inactive	-6.67% (inactive)	13.6% (inactive)	5.36% (inactive)
Cc1c(/C(O)=C2/C(=O)C(=O)N(CCN3CCOCC3)C2c2cccnc2)cnn1-c1ccccc1 (stereo not drawn)	509	4.8% (inactive)	1.3% (inactive)	102	-26.8% (inactive)	107	0.15	-0.278	-0.0426	1.6e-07% (inactive)	-0.602 (inactive)	-1.5e-05 (inactive)	0.00432 (inactive)	inactive	23.9% (inactive)	-12% (inactive)	-9.27% (inactive)
C[C@]12CC[C@H]3[C@@H](CCC4=CC(=O)CC[C@@]43C)[C@@H]1CC[C@@H]2C(=O)CO	632	-0.8% (inactive)	4.5% (inactive)	37.5	-114% (inactive)	118	-0.564	-1.57	-0.166	-2.46% (inactive)	-0.521 (inactive)	-1e-05 (inactive)	0.00387 (inactive)	inactive	-3.19% (inactive)	1.11% (inactive)	43.7% (inactive)
Cc1ccc(N(CC(O)CN2CCCC2)S(=O)(=O)c2ccc(C)cc2)cc1 (stereo not drawn)	415	-5.4% (inactive)	8.3% (inactive)	97.4	-210% (inactive)	148	1.32	-1.19	-0.796	13.2% (inactive)	-0.388 (inactive)	-5e-05 (inactive)	0.00478 (inactive)	inactive	7.07% (inactive)	-14.3% (inactive)	-1.97% (inactive)
CC(=O)OCC(=O)[C@H]1CC[C@H]2[C@@H]3CCC4=CC(=O)CC[C@]4(C)[C@H]3CC[C@]12C	599	-7.8% (inactive)	-27.4% (inactive)	83.1	-142% (inactive)	132	-1.17	0.0337	1.04	11.3% (inactive)	-0.472 (inactive)	-1.7e-05 (inactive)	0.00411 (inactive)	inactive	6.25% (inactive)	-2.65% (inactive)	25.6% (inactive)
NC(Cc1ccc(Oc2ccc(O)cc2)cc1)C(=O)O (stereo not drawn)	563	-6.8% (inactive)	-8.1% (inactive)	103	-19.7% (inactive)	103	-0.271	-1.56	-0.79	3.45% (inactive)	-0.495 (inactive)	-5.7e-05 (inactive)	0.00414 (inactive)	inactive	-4.82% (inactive)	11.4% (inactive)	24.4% (inactive)
OCCN1CCN(CCCN2c3ccccc3Sc3ccc(Cl)cc32)CC1	705	-3% (inactive)	-20.6% (inactive)	109	-112% (inactive)	130	-0.393	0.625	2.66	3.45% (inactive)	-0.46 (inactive)	-5.7e-05 (inactive)	0.0036 (inactive)	inactive	3.48% (inactive) and 164% (active)	17.3% (inactive)	40.7% (inactive)
CC1Cc2ccccc2N1NC(=O)c1ccc(Cl)c(S(N)(=O)=O)c1 (stereo not drawn)	657	-3.7% (inactive)	4.2% (inactive)	112	-59.9% (inactive)	121	0.724	-0.336	-0.652	21.2% (inactive)	-0.544 (inactive)	-5e-05 (inactive)	0.0056 (inactive)	inactive	18.3% (inactive)	-7.5% (inactive)	-10.9% (inactive)
COc1cccc(OC)c1OCCN1CCN(C(=O)c2ccco2)CC1	361	-3.1% (inactive)	10.7% (inactive)	104	-24.8% (inactive)	102	0.154	0.0392	-1.87	13.2% (inactive)	-0.538 (inactive)	-6.4e-05 (inactive)	0.00433 (inactive)	inactive	-8.27% (inactive)	11.8% (inactive)	17.9% (inactive)
OC(CCCN1CCC(O)(c2ccc(Cl)cc2)CC1)c1ccc(F)cc1 (stereo not drawn)	686	-2.4% (inactive)	-13.4% (inactive)	116	-82.7% (inactive)	118	1.1	0.439	-0.848	14.6% (inactive)	-0.468 (inactive)	-6.6e-05 (inactive)	0.00402 (inactive)	inactive	20.5% (inactive)	12.8% (inactive)	40.2% (inactive)
